This note sets out measurements from PubChem BioAssay (Tox21).

Records with an inconclusive call do not appear. Calls of active or inactive are those of the source. Unless noted, calls come from the whole dose curve; as a rule, active = well fitted curve in the direction sought with a large enough effect in the repeat runs; inconclusive = weak or mixed curves; inactive = no such curve, though single readings can be large; an effect the other way counts as inactive or inconclusive.

A short description of assay [1]: qHTS assay to identify small molecule agonists of the androgen receptor (AR) signaling pathway in the presence of an antagonist - cell viability counter screen (AID 1259379). Note: nearly all actives have a fitted effect of over 25% in size. Note: potency is the fitted concentration of half-maximal effect. An outline of the steps: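 Nilutamide-containing (3.0uM final) MDA-kb2 cultures, 3,000 cells/well, were treated with compounds across 15 concentrations. After 16 hr at 37C with no CO2, cell viability was determined by CellTiter-Fluor fluorescence in the luciferase assay wells.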
In general terms: In qHTS, concentration-response curves come from the screen itself.

Assay [2] deals with Androgen receptor (Homo sapiens) (UniProt P10275). Kind of assay: qHTS assay to identify small molecule agonists of the androgen receptor (AR) signaling pathway in the presence of an antagonist (AID 1259381; calls by dose curve; note: nearly all actives have a fitted effect of over 15% in size). An outline of the steps:
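Reporter-gene luminescence from MDA-kb2 cells exposed 16hr at 37C (0% CO2) to 15-point compound titrations with 3.0uM final nilutamide as AR antagonist.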

The nature of assay [3]: qHTS assay to identify small molecule antagonists of the estrogen receptor beta (ER-beta) signaling pathway - cell viability counter screen (AID 1259382). Note: nearly all actives have a fitted effect of over 55% in size. Note: potency is the fitted concentration of half-maximal effect. The method in brief: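 Viability is scored by CellTiter-Glo luminescence (30 min, room temperature) in ER-beta-UAS-bla HEK293T wells already read for reporter fluorescence. Compound exposure lasts 16 hr at 37C alongside 1nM 17-beta-estradiol in charcoal-stripped serum medium.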

Assay [4] in a line: qHTS assay to identify small molecule agonists or antagonists of the thyroid stimulating hormone receptor (TSHR) signaling pathway - wild type cell line counter screen (AID 1259384; calls by dose curve). An outline of the steps:
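Wild-type Hek293 cells, 800/well, 18 h at 37C, then compound with Ro20-1724 for 30 min RT. cAMP by HTRF (cAMP-d2/anti-cAMP cryptate), 1 h RT, fluorescence read. 15 concentrations, triplicates.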

The nature of assay [5]: qHTS assay to identify small molecule agonists of the estrogen receptor alpha (ER-alpha) signaling pathway in the presence of an antagonist - cell viability counter screen (AID 1259386).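 Note: cells exposed to compounds for 22 h at 37 °C before the viability read; nearly all actives have a fitted effect of over 30% in size.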 Note: potency is the fitted concentration of half-maximal effect. The method in brief: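 In this counter screen, compound effects on VM7Luc4E2 viability were tested in the presence of the antagonist ICI-182,780 at 10.0nM final. Compounds were dosed at 15 concentrations, exposure lasted 22hr, and the CellTiter-Fluor signal was read.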

Assay [6] deals with Progesterone receptor (Homo sapiens) (UniProt P06401). Kind of assay: qHTS assay to identify small molecule agonists of the progesterone receptor (PR) signaling pathway (AID 1346784; calls by dose curve; note: nearly all actives have a fitted effect of over 30% in size). The method in brief: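 The screen uses PR-UAS-bla HEK 293T cells in charcoal-stripped serum (2%). Compounds are applied for 16 hr at 37C after a 6 hr pre-incubation, and reporter activity is detected with a FRET beta-lactamase substrate after 2 hr at room temperature.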
Sequence of Progesterone receptor (Homo sapiens) (P06401 whole entry, looked up): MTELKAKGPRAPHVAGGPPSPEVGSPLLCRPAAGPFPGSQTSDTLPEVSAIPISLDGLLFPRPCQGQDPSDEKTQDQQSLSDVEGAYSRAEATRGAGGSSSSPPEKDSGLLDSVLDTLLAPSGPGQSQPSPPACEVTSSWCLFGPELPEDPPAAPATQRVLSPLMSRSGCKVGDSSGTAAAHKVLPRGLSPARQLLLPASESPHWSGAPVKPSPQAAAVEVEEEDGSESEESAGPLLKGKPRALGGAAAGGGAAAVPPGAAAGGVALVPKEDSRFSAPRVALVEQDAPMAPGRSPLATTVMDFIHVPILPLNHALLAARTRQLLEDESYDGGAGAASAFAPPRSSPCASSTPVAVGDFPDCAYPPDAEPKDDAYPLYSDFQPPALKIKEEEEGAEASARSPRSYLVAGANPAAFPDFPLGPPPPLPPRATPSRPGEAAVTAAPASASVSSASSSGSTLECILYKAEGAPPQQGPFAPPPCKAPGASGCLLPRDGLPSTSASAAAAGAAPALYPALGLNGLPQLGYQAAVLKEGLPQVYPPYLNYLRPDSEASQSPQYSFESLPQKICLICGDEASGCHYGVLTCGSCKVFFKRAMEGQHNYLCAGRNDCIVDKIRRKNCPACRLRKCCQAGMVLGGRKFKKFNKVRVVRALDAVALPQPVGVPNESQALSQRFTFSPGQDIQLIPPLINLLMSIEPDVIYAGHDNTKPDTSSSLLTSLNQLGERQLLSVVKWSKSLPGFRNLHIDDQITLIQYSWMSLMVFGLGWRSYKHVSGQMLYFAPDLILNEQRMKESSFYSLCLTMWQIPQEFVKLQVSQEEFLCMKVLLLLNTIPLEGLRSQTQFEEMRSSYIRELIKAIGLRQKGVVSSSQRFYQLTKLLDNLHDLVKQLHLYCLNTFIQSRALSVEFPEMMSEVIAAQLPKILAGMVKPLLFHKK

The nature of assay [7]: qHTS assay to identify small molecule antagonists of the TGF-beta/Smad signaling pathway - cell viability counter screen (AID 1346824). Note: nearly all actives have a fitted effect of over 50% in size. The method in brief:
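SBE-bla HEK 293T cells, incubated overnight, then compound plus 0.25 ng/mL TGF-beta1 (stock added) for 5 hr at 37 C. Viability was read in the same wells by CellTiter-Glo luminescence after 30 min at room temperature.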

The nature of assay [8]: qHTS assay to identify small molecule agonists of the TGF-beta/Smad signaling pathway - cell viability counter screen (AID 1346829). Note: top concentration of the series differs between compounds; nearly all actives have a fitted effect of over 45% in size. The method in brief: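 HEK 293T SBE-bla line, 5 hr compound exposure at 37 C, multiplexed CellTiter-Glo viability read by luminescence.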
Assay [9] in a line: qHTS assay to identify small molecule agonists of the TGF-beta/Smad signaling pathway (AID 1346859; active = well fitted activation curve with a large enough effect in the signal ratio in the repeat runs, not every such curve was filed as active; the % refers to the signal ratio; note: series mostly up to about 77 µM). An outline of the steps:
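Dual-wavelength fluorescence (460/530 nm emission) quantified beta-lactamase expression under the Smad binding element in HEK 293T cells following 5 hr compound treatment at 37 C.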

In assay [10] the target is Thyrotropin-releasing hormone receptor (Homo sapiens) (UniProt P34981). Kind of assay: qHTS assay to identify small molecule antagonists of the thyrotropin-releasing hormone receptor (TRHR) signaling pathway (AID 1346877; active = well fitted inhibition curve with a large enough effect in the repeat runs, not every such curve was filed as active; note: series mostly up to about 51 µM). The method in brief: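 Kinetic fluorescence (3 min, 1 s resolution) following stimulation with TRH at 1 nM final; HEK293 cells bearing human TRHR; 5 min compound preincubation at RT; concentration-response over 15 points, triplicates.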
Sequence of Thyrotropin-releasing hormone receptor (Homo sapiens) (P34981 whole entry, looked up): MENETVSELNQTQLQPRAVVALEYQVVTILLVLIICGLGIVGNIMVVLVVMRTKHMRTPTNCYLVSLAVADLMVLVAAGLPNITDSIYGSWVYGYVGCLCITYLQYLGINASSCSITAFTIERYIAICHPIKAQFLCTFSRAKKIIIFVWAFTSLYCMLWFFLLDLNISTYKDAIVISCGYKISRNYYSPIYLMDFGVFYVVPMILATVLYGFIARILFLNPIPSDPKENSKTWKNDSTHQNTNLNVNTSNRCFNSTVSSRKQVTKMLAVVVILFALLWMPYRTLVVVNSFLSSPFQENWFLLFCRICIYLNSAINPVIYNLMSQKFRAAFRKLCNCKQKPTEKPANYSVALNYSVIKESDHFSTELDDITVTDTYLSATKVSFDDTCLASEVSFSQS

Assay [11] has the same target. Kind of assay: qHTS assay to identify small molecule agonists of the thyrotropin-releasing hormone receptor (TRHR) signaling pathway (AID 1346891; calls by dose curve;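 note: HEK293 cells expressing TRHR with calcium dye readout; series mostly up to about 58 µM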). An outline of the steps: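 Kinetic fluorescence (3 min, 1 s intervals) reported intracellular calcium after compound transfer onto TRHR-Hek293 cells pre-loaded with dye for 2 h at 37 °C.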
In assay [12] the target is Estrogen receptor beta (Homo sapiens) (UniProt Q92731). Kind of assay: qHTS assay to identify small molecule agonists of the estrogen receptor beta (ER-beta) signaling pathway (AID 1259377; active = well fitted activation curve with a large enough effect in the signal ratio in the repeat runs, not every such curve was filed as active; the % refers to the signal ratio). An outline of the steps:
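Measured by fluorescence intensity from a B/G FRET beta-lactamase substrate (2 h, room temperature) in ER-beta-UAS-bla HEK293T cells treated with DMSO-dissolved compounds for 16 hr at 37C and 5% CO2.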

Assay [13] in a line: qHTS assay to identify small molecule agonists of the estrogen receptor beta (ER-beta) signaling pathway - cell viability counter screen (AID 1259380). Note: nearly all actives have a fitted effect of over 30% in size. Note: potency is the fitted concentration of half-maximal effect. An outline of the steps: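 Steps: plate ER-beta-UAS-bla HEK293T cells, rest 6 hr; add compounds in DMSO; incubate 16 hr at 37C, 5% CO2; add FRET substrate 2 hr; add CellTiter-Glo, wait 30 min at room temperature; read luminescence.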

The target of assay [14] is Estrogen receptor (Homo sapiens) (UniProt P03372). Kind of assay: qHTS assay to identify small molecule agonists of the estrogen receptor alpha (ER-alpha) signaling pathway in the presence of an antagonist (AID 1259383; calls by dose curve; note: top concentration of the series differs between compounds; nearly all actives have a fitted effect of over 15% in size). An outline of the steps:
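Readout was ERE-driven luciferase luminescence in VM7Luc4E2 cells, which express full-length ER-alpha endogenously. Compounds were tested at 15 concentrations for 22hr alongside 10.0nM ICI-182,780 (final concentration).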

The target in assay [15] is Thyrotropin receptor (Homo sapiens) (UniProt P16473). Kind of assay: qHTS assay to identify small molecule antagonists of the thyroid stimulating hormone receptor (TSHR) signaling pathway (AID 1259385; calls by dose curve; note: nearly all actives have a fitted effect of over 20% in size). An outline of the steps: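 TSHR-HEK293 cells (800/well) plated 18 h, then compounds with Ro20-1724 and TSH at 1.5 ng/mL final, 30 min at room temperature. cAMP quantified by HTRF (cAMP-d2/anti-cAMP-cryptate, 1 h); 15 concentrations in triplicate.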
Sequence of Thyrotropin receptor (Homo sapiens) (P16473 whole entry, looked up): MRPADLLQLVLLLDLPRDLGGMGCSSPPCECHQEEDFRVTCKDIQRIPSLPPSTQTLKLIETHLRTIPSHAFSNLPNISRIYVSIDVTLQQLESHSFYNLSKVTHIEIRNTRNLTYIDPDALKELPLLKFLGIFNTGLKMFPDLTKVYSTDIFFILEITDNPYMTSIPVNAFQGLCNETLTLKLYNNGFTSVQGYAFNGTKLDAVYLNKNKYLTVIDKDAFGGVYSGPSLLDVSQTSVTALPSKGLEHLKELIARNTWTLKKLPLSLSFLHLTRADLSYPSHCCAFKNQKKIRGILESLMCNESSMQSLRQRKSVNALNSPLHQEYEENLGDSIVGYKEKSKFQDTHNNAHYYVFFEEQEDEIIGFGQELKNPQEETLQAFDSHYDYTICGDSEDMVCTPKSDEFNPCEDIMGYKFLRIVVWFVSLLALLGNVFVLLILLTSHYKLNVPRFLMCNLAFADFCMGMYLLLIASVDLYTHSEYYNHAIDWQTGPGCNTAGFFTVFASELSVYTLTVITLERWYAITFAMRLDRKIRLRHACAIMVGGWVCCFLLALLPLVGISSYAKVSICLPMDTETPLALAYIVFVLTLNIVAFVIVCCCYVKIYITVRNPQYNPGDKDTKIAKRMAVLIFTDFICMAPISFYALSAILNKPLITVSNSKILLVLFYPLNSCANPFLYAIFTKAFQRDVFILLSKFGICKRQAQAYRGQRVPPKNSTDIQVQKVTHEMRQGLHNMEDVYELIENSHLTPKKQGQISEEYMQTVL

For assay [16], the target named is Progesterone receptor (Homo sapiens) (UniProt P06401). Kind of assay: qHTS assay to identify small molecule antagonists of the progesterone receptor (PR) signaling pathway (AID 1346795; active = well fitted inhibition curve with a large enough effect in the signal ratio in the repeat runs, not every such curve was filed as active; the % refers to the signal ratio; note: potency is the fitted concentration of half-maximal effect). The method in brief:
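After 6 hr plating at 37C in 2% stripped-serum medium, PR-UAS-bla HEK293T cells got compounds, then 1 nM R5020. Sixteen hours later, LiveBLAzer substrate was applied for 2 hr at room temperature and fluorescence was recorded.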

Assay [17] in a line: qHTS assay to identify small molecule antagonists of the progesterone receptor (PR) signaling pathway - cell viability counter screen (AID 1346798). Note: series mostly up to about 92 µM; nearly all actives have a fitted effect of over 50% in size. An outline of the steps:
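Viability was determined by ATP-based luminescence (CellTiter-Glo) in PR-UAS-bla HEK293T cells cultured in 2% charcoal-stripped serum and incubated 16 hr with compounds under R5020 stimulation.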

A short description of assay [18]: qHTS assay to identify small molecule agonists of the progesterone receptor (PR) signaling pathway - cell viability counter screen (AID 1346799; calls by dose curve; note: nearly all actives have a fitted effect of over 45% in size). The method in brief: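 Viability was scored by ATP luminescence (CellTiter-Glo, 30 min, room temperature) in the same wells used for the reporter readout, after 16 hr compound exposure of PR-UAS-bla HEK293T cells.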

Sequence of Estrogen receptor beta (Homo sapiens) (Q92731 whole entry, looked up): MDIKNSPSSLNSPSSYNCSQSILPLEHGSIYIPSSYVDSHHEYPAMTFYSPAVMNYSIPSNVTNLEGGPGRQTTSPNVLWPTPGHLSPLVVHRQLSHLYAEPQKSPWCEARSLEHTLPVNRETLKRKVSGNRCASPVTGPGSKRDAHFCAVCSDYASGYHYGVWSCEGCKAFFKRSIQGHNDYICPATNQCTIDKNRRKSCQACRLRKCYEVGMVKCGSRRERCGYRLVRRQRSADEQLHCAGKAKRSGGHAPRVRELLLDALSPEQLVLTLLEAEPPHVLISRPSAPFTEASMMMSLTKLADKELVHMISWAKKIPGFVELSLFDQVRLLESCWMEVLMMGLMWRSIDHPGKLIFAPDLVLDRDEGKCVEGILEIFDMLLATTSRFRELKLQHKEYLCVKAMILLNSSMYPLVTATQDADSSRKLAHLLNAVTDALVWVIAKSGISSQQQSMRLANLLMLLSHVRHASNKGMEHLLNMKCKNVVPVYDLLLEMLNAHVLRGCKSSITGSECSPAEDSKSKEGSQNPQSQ
Sequence of Androgen receptor (Homo sapiens) (P10275 whole entry, looked up): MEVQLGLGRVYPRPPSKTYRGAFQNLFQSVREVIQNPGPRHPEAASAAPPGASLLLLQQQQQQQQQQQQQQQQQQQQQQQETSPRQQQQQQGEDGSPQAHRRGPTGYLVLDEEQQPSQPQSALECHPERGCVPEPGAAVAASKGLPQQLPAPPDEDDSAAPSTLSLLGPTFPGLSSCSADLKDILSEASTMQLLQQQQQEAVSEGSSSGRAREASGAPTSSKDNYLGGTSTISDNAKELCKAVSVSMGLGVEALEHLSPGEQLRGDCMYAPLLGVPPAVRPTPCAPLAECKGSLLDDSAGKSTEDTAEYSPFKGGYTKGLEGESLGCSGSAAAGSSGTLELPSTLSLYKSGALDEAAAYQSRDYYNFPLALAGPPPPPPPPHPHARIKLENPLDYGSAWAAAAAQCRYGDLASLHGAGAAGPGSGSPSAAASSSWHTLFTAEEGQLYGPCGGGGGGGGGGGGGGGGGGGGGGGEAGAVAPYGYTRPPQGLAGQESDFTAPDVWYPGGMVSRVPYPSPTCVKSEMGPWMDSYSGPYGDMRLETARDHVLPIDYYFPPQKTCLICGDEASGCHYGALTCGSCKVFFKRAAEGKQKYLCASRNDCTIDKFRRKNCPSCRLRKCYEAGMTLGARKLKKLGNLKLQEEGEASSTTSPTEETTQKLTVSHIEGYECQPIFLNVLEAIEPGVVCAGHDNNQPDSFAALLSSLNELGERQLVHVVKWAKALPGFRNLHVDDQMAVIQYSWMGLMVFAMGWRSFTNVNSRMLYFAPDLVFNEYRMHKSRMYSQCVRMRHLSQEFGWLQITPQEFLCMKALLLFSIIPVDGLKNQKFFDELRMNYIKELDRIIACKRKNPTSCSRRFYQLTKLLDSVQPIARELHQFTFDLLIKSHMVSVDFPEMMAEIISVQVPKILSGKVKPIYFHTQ
Sequence of Estrogen receptor (Homo sapiens) (P03372 whole entry, looked up): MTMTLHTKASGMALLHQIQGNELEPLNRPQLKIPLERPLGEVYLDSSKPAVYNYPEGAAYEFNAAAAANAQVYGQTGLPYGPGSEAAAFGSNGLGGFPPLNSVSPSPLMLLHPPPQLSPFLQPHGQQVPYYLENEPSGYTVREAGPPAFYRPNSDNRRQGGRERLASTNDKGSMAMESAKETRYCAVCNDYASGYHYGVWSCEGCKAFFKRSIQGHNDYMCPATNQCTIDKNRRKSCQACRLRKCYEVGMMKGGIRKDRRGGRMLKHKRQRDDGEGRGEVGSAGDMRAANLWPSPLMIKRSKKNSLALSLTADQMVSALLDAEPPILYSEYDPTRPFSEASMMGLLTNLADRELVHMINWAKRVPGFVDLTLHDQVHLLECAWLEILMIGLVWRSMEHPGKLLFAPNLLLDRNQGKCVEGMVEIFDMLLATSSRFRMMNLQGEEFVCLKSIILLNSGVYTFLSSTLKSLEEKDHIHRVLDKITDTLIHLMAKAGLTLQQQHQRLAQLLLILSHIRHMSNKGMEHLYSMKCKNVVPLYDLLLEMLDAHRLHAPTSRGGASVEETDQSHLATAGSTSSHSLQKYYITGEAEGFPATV

`CCOP(=O)(NC(C)C)Oc1ccc(SC)c(C)c1` (configuration not stated): the Potency entry in assay [1], in assay [2], in [3], in assay [5], in assay [6] and in assay [7] was “inactive” each time. In addition, the Potency entry in [8], in assay [10] and in [11] was “inactive” in each case. Moreover, the compound was called inactive in assay [4] and in [9].
As for `Cc1c(Cl)c(=O)oc2cc(OP(=O)(OCCCl)OCCCl)ccc12`, the Potency result in assay [12], in assay [13], in assay [3], in assay [14], in assay [15] and in assay [5] was “inactive” in each case. Besides, the Potency result in assay [6], in assay [7] and in assay [8] was “inactive” in each case. The Potency in [16] is 7.5 µM (active).
With `CCS(=O)(=O)c1cccnc1S(=O)(=O)NC(=O)Nc1nc(OC)cc(OC)n1`, the Potency result in assay [1], in assay [13], in assay [15], in [5], in [6] and in assay [16] was “inactive” each time. In addition, the Potency result in assay [17], in assay [18], in [7], in [8], in [10] and in assay [11] was “inactive” each time. Besides, the compound was classed as inactive in [4] and in assay [9].
For `O=c1c(C2CC(c3ccc(-c4ccc(Br)cc4)cc3)Cc3ccccc32)c(O)sc2ccccc12` (configuration not stated), the Potency result in assay [12], in assay [2], in assay [3], in [14], in assay [15] and in assay [6] was “inactive” throughout. Further, the Potency entry in assay [7], in assay [8], in assay [10] and in assay [11] was “inactive” in each case. The Potency in [1] was 29.8 µM (active). Moreover, the outcome in [4] and in assay [9] was inactive.
Regarding `S=C=Nc1cccc2ccccc12`, the Potency entry in assay [1], in [2], in [7], in assay [10] and in assay [11] was “inactive” in each case. Besides, the figures for the Potency in [13], in assay [3] and in assay [16] were 60.5 µM (active), 67.9 µM (active) and 67.9 µM (active), respectively. Besides, the call in assay [4] and in assay [9] was inactive.
Turning to `Cn1cc(C2=C(c3cn(C4CCN(Cc5ccccn5)CC4)c4ccccc34)C(=O)NC2=O)c2ccccc21`, the Potency in assay [1] was 11.9 µM (active). For the same compound, the Potency result in assay [13], in assay [3], in [15], in assay [5], in assay [6] and in assay [7] was “inactive” each time. Besides, the Potency result in assay [8] was “inactive”. Further, the compound was classed as inactive in assay [4].
`CC(C)(C)c1ccc(CSc2cnn(C(C)(C)C)c(=O)c2Cl)cc1`: the Potency entry in [3], in assay [6], in assay [7], in assay [8], in assay [10] and in assay [11] was “inactive” each time. Moreover, the call in assay [4] and in assay [9] was inactive. Further, the Potency in [5] was 2.43 µM (active).
For the compound `CC(=O)[O-].[Tl+]`, the Potency result in assay [1], in [5], in assay [17], in assay [18], in assay [7] and in [8] was “inactive” each time. The Potency in assay [13] is 2.75 µM (active); in assay [3], 38.8 µM (active). Besides, the compound was called inactive in assay [9].
Consider `COc1cc(C=O)cc2c1[C@H](COC(N)=O)[C@]1(OC(C)=O)ON2C[C@H]2[C@@H]1N2C(C)=O`, for which the Potency result in assay [13], in assay [14], in assay [15], in assay [7], in assay [8] and in assay [10] was “inactive” throughout. The Potency result in assay [11] is “inactive”. The call in [4] and in [9] was inactive.
Consider `Nc1ccc(Sc2ccc(N)cc2)cc1`, for which the Potency entry in assay [1], in [14], in [15], in assay [8], in [10] and in assay [11] was “inactive” in each case. Further, the call in assay [4] and in [9] was inactive.
`Nc1ccc(Cl)cc1C(=O)c1ccccc1`: the Potency result in [12], in assay [14], in assay [15], in assay [6], in [17] and in assay [7] was “inactive” in each case. Also, the Potency entry in assay [8] was “inactive”. Further, the compound was called inactive in assay [4] and in [9]. Moreover, in assay [16], the Potency is 17.2 µM (active).
On to `O=c1ssc(Cl)c1Cl`, for which the Potency in assay [1] is 68.6 µM (active). Moreover, the Potency result in assay [14], in assay [5], in assay [18] and in [8] was “inactive” in each case. Also, in assay [9], the outcome was inactive.
On to `C=CC(=O)OCCCCOC(=O)C=C`, for which, in assay [1], the Potency is 54.5 µM (active). Moreover, the Potency result in [13], in assay [14], in assay [15], in assay [5], in [16] and in assay [17] was “inactive” each time. Besides, the Potency result in assay [18], in assay [7], in [8], in assay [10] and in [11] was “inactive” throughout. Besides, the result in [4] and in [9] was inactive.
